The results in this text go back to PubChem BioAssay AID1347419 (Sanford-Burnham Center for Chemical Genomics, 2020).

Out of some 99,000 compounds screened, about 820 (0.83%) were called active.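 How the source made its calls: active means Z-score of -3 or lower, scaled per plate to the spread of control and sample wells; inactive means z-score above -3.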 This excerpt belongs to a sample that is enriched for actives.

The target of the test is Protein-tyrosine kinase 2-beta (Homo sapiens) (UniProt Q14289). Nature of the test: Pyk2 FERM oligomerization blockers – Q293 cells, FERM NanoBiT luminescence, HTS, primary screen (AID 1347419).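 Further: the deposit names both 25 µM and 10 µM; negative z-score means lost luminescence so less FERM oligomerization.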 More on the design: dose or concentration left out as unconfirmed. The conditions noted are these: hits give low values.
Chain of Protein-tyrosine kinase 2-beta (Homo sapiens) (Q14289 whole entry, looked up): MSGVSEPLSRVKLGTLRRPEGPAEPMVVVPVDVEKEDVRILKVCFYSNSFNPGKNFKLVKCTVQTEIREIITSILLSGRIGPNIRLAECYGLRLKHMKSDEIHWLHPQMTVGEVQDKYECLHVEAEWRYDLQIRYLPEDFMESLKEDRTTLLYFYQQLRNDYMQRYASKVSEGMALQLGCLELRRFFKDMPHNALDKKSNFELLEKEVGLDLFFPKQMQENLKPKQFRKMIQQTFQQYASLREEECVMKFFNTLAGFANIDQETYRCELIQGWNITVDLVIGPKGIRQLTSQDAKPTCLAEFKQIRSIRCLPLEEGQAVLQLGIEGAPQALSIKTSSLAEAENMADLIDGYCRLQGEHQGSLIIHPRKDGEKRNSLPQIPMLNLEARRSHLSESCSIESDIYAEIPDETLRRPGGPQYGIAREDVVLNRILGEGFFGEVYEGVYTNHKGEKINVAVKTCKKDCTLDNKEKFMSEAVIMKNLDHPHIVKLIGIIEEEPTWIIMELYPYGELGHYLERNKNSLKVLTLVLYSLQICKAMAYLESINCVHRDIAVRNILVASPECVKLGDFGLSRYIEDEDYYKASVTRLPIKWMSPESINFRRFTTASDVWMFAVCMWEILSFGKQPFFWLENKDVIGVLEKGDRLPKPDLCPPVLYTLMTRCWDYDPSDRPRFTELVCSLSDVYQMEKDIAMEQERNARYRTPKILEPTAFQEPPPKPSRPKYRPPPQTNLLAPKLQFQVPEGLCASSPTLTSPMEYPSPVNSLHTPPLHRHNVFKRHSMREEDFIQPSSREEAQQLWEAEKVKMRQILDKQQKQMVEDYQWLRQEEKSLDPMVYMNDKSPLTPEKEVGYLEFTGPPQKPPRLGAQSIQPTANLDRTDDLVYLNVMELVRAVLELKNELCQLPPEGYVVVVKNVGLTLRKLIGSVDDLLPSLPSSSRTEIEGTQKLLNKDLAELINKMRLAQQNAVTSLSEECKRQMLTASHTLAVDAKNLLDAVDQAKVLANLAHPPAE
`COC(=O)c1ccc(C(=O)Nc2cc(Cl)ccc2Cl)cc1NC(=O)c1ccccc1C`: the z-score is 0.09 (inactive).
Take `CC(C)(C)n1nnnc1C(c1ccc(F)cc1)N1CCN(Cc2ccc3c(c2)OCO3)CC1` (configuration not stated): the z-score is -0.6 (inactive).
Consider `CCCCNC(=O)CCn1c(=O)c2ccccc2n(Cc2cc(C)ccc2C)c1=O`, for which the z-score was 1.04 (inactive).
With `CSCCC(NC(=O)COc1ccccc1)C(=O)Nc1ccc(C)cc1` (configuration not stated), the z-score was 0.49 (inactive).
The figure for `O=C(CNCc1ccc(F)cc1)Nc1ccccc1-c1ccccc1` is -0.24 (inactive); for `COc1ccc(-c2cn(-c3ccc(OC)cc3)c(=S)[nH]2)cc1` it is 0.64 (inactive).
As for `CC(C)OCCCNc1ncnc2c1[nH]c1ccc(F)cc12`, the z-score was -1.09 (inactive).
Turning to `COc1ccc(/C=N/N=C/c2c[nH]c(=O)c(C#N)c2Nc2ccccc2)cc1`, the z-score is 0.79 (inactive).
In the case of `Cc1cccc(N2CCN(C(c3ccc(N(C)C)cc3)c3nnnn3C(C)(C)C)CC2)c1C` (configuration not stated) it was 0.72 (inactive); in that of `COC(=O)[C@H]1Cc2cnoc2C[C@]1(C)C(=O)O`, 1.39 (inactive).
As to `COc1ccc(-c2ccc(Nc3ccc(S(=O)(=O)N4CCCC4)cc3)nn2)cc1OC`, the z-score was -3.54 (active).
Take `COc1ccc(-c2cc(C(F)(F)F)nc(SCC(=O)Nc3ccc4c(c3)OCO4)n2)cc1OC`: the z-score was -0.25 (inactive).
As for `CCc1ccc(NC(=O)c2ccc(Cn3cc([N+](=O)[O-])cn3)cc2)cc1`, the z-score is -0.1 (inactive).
As for `Cc1ccc(-c2nnc(-c3ccc(NC(=O)c4cccs4)cc3)o2)cc1`, the z-score was -0.15 (inactive).
`CCn1c(C(C)NC(=O)c2ccc(C)cc2)n[nH]c1=S` (configuration not stated): the z-score is 0.28 (inactive).
The figure for `CCOC(=O)c1c(-c2ccc(C)cc2C)csc1NC(=O)CSc1nnnn1C` is -3.44 (active).
Take `C=CCNC(=O)c1ccccc1NC(=O)c1ccc(Cl)c(S(=O)(=O)Nc2cccc(C)c2C)c1`: the z-score is -3.05 (active).
In the case of `Cc1cccc(Nc2ccccc2C(=O)NCc2ccco2)c1C`, the z-score was -0.62 (inactive).
For the compound `CC(C)C(=O)Nc1ccc2c3c(cccc13)CC2`, the z-score is -0.27 (inactive).
As for `CCn1c(/C=C/Nc2ccccc2)[n+](CC)c2ccc(C(=O)OCC(F)(F)F)cc21`, the z-score is 1.39 (inactive).
On to `Cc1ccnc(NC(=O)c2ccoc2C)c1`, for which the z-score is 0.21 (inactive).
On to `COCCCNC(=O)CNC(=S)N(Cc1cc(OC)c(OC)c(OC)c1)C1CCCC1`, for which the z-score is 0.81 (inactive).
Take `C=CCOC(=O)C1=C(C)NC(SCC(=O)OCC)=C(C#N)C1c1ccc(C)cc1` (configuration not stated): the z-score is -1.05 (inactive).
Regarding `COc1ccc(CC(=O)Nc2cc(S(=O)(=O)N3CCCCC3)ccc2N2CCN(C)CC2)cc1`, the z-score was 0.23 (inactive).
For the compound `Cc1nn(-c2ccccc2)c(C)c1/C=C/C(=O)OC(C)C(N)=O` (configuration not stated), the z-score is 0.82 (inactive).
As to `COCCn1nnnc1C(c1ccccc1Cl)N1CCN(c2ccccc2OC)CC1` (configuration not stated), the z-score is 0.11 (inactive).
Turning to `CC(=O)Nc1ccc(SCC(=O)Nc2ccccc2Oc2ccccc2)cc1`, the z-score was -1.74 (inactive).
Turning to `CCNC(=S)N1CCN(c2ncccn2)CC1`, the z-score was 0.25 (inactive).
The figure for `O=C(Nc1ccc2c(c1)OCCO2)c1ccc(Cl)c(S(=O)(=O)N2CCCCC2)c1` is -3.16 (active).
In the case of `Cc1ccc(C(C)NC(=O)Cn2nc(C)c([N+](=O)[O-])c2C)cc1` (configuration not stated) it was 0.63 (inactive); in that of `CCc1ccc(C2N3CC4([N+](=O)[O-])CN2CC([N+](=O)[O-])(C3)C4(C)C)cc1` (configuration not stated), 0.28 (inactive); in that of `O=C(CSC(=S)N1CCOCC1)c1ccccc1`, 0.14 (inactive).
Regarding `COc1ccc(S(=O)(=O)N(C)CC(=O)Nc2ccc3c(c2)OCCO3)cc1OC`, the z-score is 0.96 (inactive).
Take `CCc1ccc(Oc2coc3cc(OC(=O)c4cc5ccccc5oc4=O)ccc3c2=O)cc1`: the z-score was -2.06 (inactive).
Regarding `Cc1ccc(NC(=O)CC2C(=O)N(Cc3ccccc3)C(=S)N2NC(=O)c2cccc(F)c2)c(C)c1` (configuration not stated), the z-score is -1.13 (inactive).
`Cc1ccc(CNC(=O)COc2ccc3c(c2)CCC3)cc1`: the z-score is 1.09 (inactive).
The figure for `N#Cc1c(/N=C/N2CCCC2)oc(-c2ccccc2)c1-c1ccccc1` is -2.56 (inactive); for `CCCCC(NS(=O)(=O)c1ccc(C)cc1)C(=O)Oc1ccc2c3c(c(=O)oc2c1)CCC3` (configuration not stated) it is -1.42 (inactive).
The figure for `CC1(C)C/C(=C(/C#N)C(N)=O)CCO1` is -3.62 (active).
In the case of `Fc1ccc2[nH]c3c(N4CCSCC4)ncnc3c2c1`, the z-score was -3.08 (active).
In the case of `CN(C)CCCNC(=S)NCc1ccc(Cl)cc1` it was 0.46 (inactive); in that of `COC(=O)c1sccc1NC(=O)c1cc(OC)c(OC)c(OC)c1`, -0.79 (inactive); in that of `CCCc1[nH]nc2c1C(c1c(C)nn(-c3ccccc3)c1Cl)C(C#N)=C(N)O2` (configuration not stated), 0.22 (inactive).
In the case of `CCCC(C)C(=O)OCC(=O)Nc1c(Br)cc(C)cc1Br` (configuration not stated) it was 1.59 (inactive); in that of `COC(=O)c1cc(C(=O)CSc2nc(C)cc(C)n2)ccc1O`, -0.22 (inactive); in that of `O=C(COC(=O)c1ccccc1SCC(=O)NC1CCCCC1)NC1CCCCC1`, 1.77 (inactive).
Consider `CCOc1ccc(Br)cc1S(=O)(=O)Nc1cccc(S(=O)(=O)N(CC)CC)c1`, for which the z-score was 1.18 (inactive).
For `CNc1ccc(NC(C)=O)cc1[N+](=O)[O-]`, the z-score is -0.8 (inactive).
As to `CCOC(=O)c1cc(-c2nnc(-c3cc(OC)c(OC)c(OC)c3)o2)c(C)nc1C`, the z-score was 0.08 (inactive).
Turning to `CC1CCN(C(=S)NC2CC3CCC2C3)CC1` (configuration not stated), the z-score was -0.08 (inactive).
In the case of `Cc1cccc(-n2c(C)cc(/C=N\NC(=O)c3cccs3)c2C)c1` it was -0.91 (inactive); in that of `COc1ccc(-c2nn(-c3ccccc3)cc2C(=O)Nc2nccs2)cc1OC`, -3.32 (active); in that of `CCOC(=O)N/N=C/c1cn(Cc2ccccc2Cl)c2ccccc12`, -1.11 (inactive).
In the case of `COc1ccc(-c2csc(NC(=O)CCCc3cccs3)n2)cc1` it was 0.83 (inactive).
Turning to `Cc1ccc(C(=O)N/C(=C/c2cccnc2)C(=O)O)cc1`, the z-score is 0.41 (inactive).
With `Cc1nc(-c2ccccc2)sc1C(=O)/C=C/c1ccccc1`, the z-score is -0.6 (inactive).
Consider `CCn1c(SCC(=O)Nc2ccc(C)cc2)nc2nc3c(cc2c1=O)CCCC3`, for which the z-score was -2.19 (inactive).
Consider `COc1ccc2[nH]cc(/C=C(/C#N)S(=O)(=O)c3ccccc3)c2c1`, for which the z-score is -3.31 (active).
Consider `CC1=C(C(=O)Nc2cc(C)ccn2)C(c2cnn(C)c2)C2=C(CC(c3ccccc3)CC2=O)N1` (configuration not stated), for which the z-score is 1.36 (inactive).
On to `Cc1nc(-c2ccc(NC(=O)c3cccs3)cc2)cs1`, for which the z-score is -0.41 (inactive).
On to `CC(C)(C)NC(=O)c1cccc(NC(=O)Cc2ccc(Br)cc2)c1`, for which the z-score is -0.17 (inactive).
In the case of `COC(=O)c1cn(-c2ccccc2)nc1-c1cccnc1` it was -0.5 (inactive); in that of `CC(C)(C)C1C/C(=C/c2ccco2)C(=O)/C(=C/c2ccco2)C1` (configuration not stated), 0.6 (inactive).
Consider `COC(=O)c1ccc(C(=O)OC)c(NC(=S)N2CCN(c3cc(Cl)ccc3C)CC2)c1`, for which the z-score is 0.27 (inactive).
For `CC(=O)Cc1nsc(NC(=O)c2csc3c2CCCC3)n1`, the z-score is -1.89 (inactive).
Consider `Cc1cc(OCCN2CCCC2)cc(C(C)C)c1`, for which the z-score was 1.27 (inactive).
As for `Cc1ccc2nc(-c3cccnc3)c(NC3CCCC3)n2c1`, the z-score is 0.15 (inactive).
As for `Cc1cccc(N2CCN(C(c3ccccc3)c3nnnn3CC3CCCO3)CC2)c1C` (configuration not stated), the z-score was -3.18 (active).
The figure for `O=C(NCCc1ccccc1)C1CCN(S(=O)(=O)c2ccc(Br)s2)CC1` is 0.91 (inactive); for `O=C(/C=C/c1ccccc1)c1ccoc1` it is 2.22 (inactive); for `CC(C)=C1C2CCC1C1C(=O)N(NC(=O)c3ccco3)C(=O)C21` (configuration not stated) it is 1.15 (inactive).
Consider `CC(=O)Nn1cc2c(=O)n(C)c(=O)n(C)c2c1`, for which the z-score was 1.08 (inactive).
In the case of `Cc1ccc(C(=O)N2CC(=O)Nc3ccccc32)o1` it was -0.11 (inactive); in that of `CCOC(=O)C1=C(C)NC(C)=C(C(=O)OCC)C1c1ccccn1`, 1.06 (inactive); in that of `CN1/C(=c2/s/c(=C3/C(=O)N(c4ccccc4)NC3=Nc3ccccc3)n(C)c2=O)C(C)(C)c2ccccc21`, -3.22 (active).
Regarding `Cc1nn(Cc2ccccc2)c2c1C(c1ccccc1)C(C#N)=C(N)O2` (configuration not stated), the z-score was -3.32 (active).
Consider `Cc1cccc(N2CCN(C(=O)c3cccc(S(=O)(=O)N4CCc5ccccc5C4)c3)CC2C)c1` (configuration not stated), for which the z-score is 0.72 (inactive).
`Cc1ccc(NC(=O)Cn2cccc2C2=NC(c3ccccc3)CO2)c(C)c1` (configuration not stated): the z-score is -0.85 (inactive).
On to `COc1ccc(S(=O)(=O)N2CCCCC2)cc1Br`, for which the z-score is -0.87 (inactive).
In the case of `CC1(c2cccc([N+](=O)[O-])c2)CC(C)(C)N(C(=O)c2ccccc2)c2ccccc21` (configuration not stated) it was -0.67 (inactive); in that of `COc1ccc(CCn2nnnc2C(c2ccccc2)N2CCN(C)CC2)cc1OC` (configuration not stated), 0.7 (inactive).
With `C=CCn1c(SCC(=O)NCc2ccccc2)nnc1-c1cc(Br)ccc1O`, the z-score is -0.9 (inactive).
As for `O=c1c(-c2ccc3c(c2)OCCO3)c(C(F)(F)F)oc2cc(O)cc(O)c12`, the z-score is -1.19 (inactive).
As to `COc1ccc(N(CC(=O)N/N=C/c2cccc3c2OCCO3)S(=O)(=O)c2ccc(NC(C)=O)cc2)cc1`, the z-score was -3.71 (active).
`COc1cccc(NC(=O)c2nn(C34CC5CC(CC(C5)C3)C4)cc2[N+](=O)[O-])c1`: the z-score was -0.19 (inactive).
For the compound `CS(=O)(=O)N(Cc1ccc(Cl)cc1)c1ccc(C(=O)NCCSCc2ccco2)cc1`, the z-score is 0.47 (inactive).
Turning to `O=C(CN(c1ccc2c(c1)OCCO2)S(=O)(=O)c1ccccc1)Nc1ccc2c(c1)OCO2`, the z-score is -3.19 (active).
The figure for `CN(C)c1cc[n+](Cc2ccccc2)cc1` is 0.16 (inactive).
Turning to `Nc1nc(SCc2ccc([N+](=O)[O-])cc2)c2ncn(C3OC(CO)C(O)C3O)c2n1` (configuration not stated), the z-score was 1.34 (inactive).
With `CCSc1nc(-c2ccc(OC)cc2)cc(-c2ccc(OC)cc2)c1C#N`, the z-score was -1.07 (inactive).
Turning to `Cc1[nH]c(=O)c(C(=O)/C=C/c2ccccc2)c2c1CCCC2`, the z-score is -3.31 (active).
Consider `COc1cc(C(=O)NC(=S)NCc2ccco2)cc(OC)c1OC`, for which the z-score is 0.39 (inactive).
